The nature of experiment [1]: qHTS assay to test for compound auto fluorescence at 535 nm (green) in HEK293 cells (AID 720680). In general terms: qHTS replaces the single test concentration by a dilution series.
Experiment [2] in a line: qHTS assay to test for compound auto fluorescence at 460 nm (blue) in HEK293 cell free culture (AID 720681). An outline of the steps: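 Blue fluorescence (Ex 405/Em 460 nm, triamterene-equivalent) was read immediately after pin transfer of compound or DMSO into medium (DMEM, 10% FBS) without cells.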
Experiment [3] is described as follows: qHTS assay to test for compound auto fluorescence at 535 nm (green) in HEK293 cell free culture (AID 720682). The method, boiled down: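 No cells present: wells hold DMEM supplemented with 10% FBS, into which compound or vehicle is pinned. Green emission is then recorded (485 nm excitation, 535 nm emission) and scaled to fluorescein.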
The nature of experiment [4]: qHTS assay to test for compound auto fluorescence at 590 nm (red) in HEK293 cell free culture (AID 720683). The method, boiled down:
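Red-channel autofluorescence of compounds in culture medium (DMEM, 10% FBS), no cells, measured at 540/590 nm. Rose Bengal sodium is the reference fluorophore for equivalence.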

Experiment [5] is described as follows: qHTS assay to test for compound auto fluorescence at 590 nm (red) in HepG2 cell free culture (AID 720684). An outline of the steps:
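Steps: dispense MEM/10% FBS medium, no cells; pin compound or DMSO vehicle; read red channel, Ex/Em 540/590 nm. Output given as Rose Bengal sodium equivalents.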

A short description of experiment [6]: qHTS assay to test for compound auto fluorescence at 460 nm (blue) in HepG2 cell free culture (AID 720685). An outline of the steps:
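Compound (23 nL) or DMSO pinned into cell-free MEM with 10% FBS; blue fluorescence read at 405/460 nm excitation/emission, expressed as auto-fluorescence equivalency to triamterene.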

Experiment [7] can be described thus: qHTS assay to test for compound auto fluorescence at 535 nm (green) in HepG2 cell free culture (AID 720686).
Experiment [8] is described as follows: qHTS assay to test for compound auto fluorescence at 460 nm (blue) in HepG2 cells (AID 720687). The method, boiled down:
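Blue-channel autofluorescence (Ex/Em 405/460 nm, triamterene-equivalent) was measured after 1 hr compound exposure at 37 C, 5% CO2. Cells were HepG2, plated overnight at 37 C in MEM plus 10% FBS.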

In experiment [9] the target is Glucocorticoid receptor (Homo sapiens) (UniProt P04150). Put plainly: qHTS assay to identify small molecule agonists of the glucocorticoid receptor (GR) signaling pathway (AID 720691; active = well fitted activation curve with a large enough effect in the signal ratio in the repeat runs, not every such curve was filed as active; inconclusive = weak or mixed curves, or effect the other way; inactive = no such curve, though single readings can be large or run the other way; the % refers to the signal ratio; note: potency is the fitted concentration of half-maximal effect). The method, boiled down:
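qHTS in GR-bla HeLa cells: 4 h settling at 37 C/5% CO2, 18 h compound incubation at 37 C, 2 h LiveBLAzer B/G FRET substrate at room temperature, fluorescence intensity measured.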

Experiment [10] has the same target. The experiment is described as follows: qHTS assay to identify small molecule antagonists of the glucocorticoid receptor (GR) signaling pathway (AID 720692; active = well fitted inhibition curve with a large enough effect in the signal ratio in the repeat runs, not every such curve was filed as active; inconclusive = weak or mixed curves, or effect the other way; inactive = no such curve, though single readings can be large or run the other way; the % refers to the signal ratio; note: potency is the fitted concentration of half-maximal effect). An outline of the steps: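 Inhibition of glucocorticoid signalling is measured in HeLa cells with a GRE-controlled beta-lactamase reporter; cells are co-treated with compound and 5 nM dexamethasone (final) for 18 h before FRET substrate readout.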

Experiment [11] is described as follows: qHTS assay to identify small molecule antagonists of the glucocorticoid receptor (GR) signaling pathway - cell viability counter screen (AID 720693). Note: nearly all actives have a fitted effect of over 55% in size.
The nature of experiment [12]: qHTS assay for identifying genotoxic compounds that show differential cytotoxicity against isogenic chicken DT40 cell lines with known DNA damage response pathways - Rev3 mutant cell line (AID 743014). Note: nearly all actives have a fitted effect of over 55% in size. Note: potency is the fitted concentration of half-maximal effect.
Experiment [13] can be described thus: qHTS assay for identifying genotoxic compounds that show differential cytotoxicity against isogenic chicken DT40 cell lines with known DNA damage response pathways - Rad54/Ku70 mutant cell line (AID 743015). Note: nearly all actives have a fitted effect of over 60% in size. Note: potency is the fitted concentration of half-maximal effect.
Experiment [14] is described as follows: qHTS assay to identify small molecule antagonists of the androgen receptor (AR) signaling pathway using the MDA cell line - cell viability counter screen (AID 743041; note: nearly all actives have a fitted effect of over 45% in size; note: potency is the fitted concentration of half-maximal effect). An outline of the steps:
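Cells were plated at 3,000 per well and left 5 h. Compounds in DMSO were then pinned in, followed by R1881. After 16 h at 37C, CellTiter-Fluor fluorescence gave viability.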

A short description of experiment [15]: qHTS assay to identify small molecule antagonists of the thyroid receptor (TR) signaling pathway - cell viability counter screen (AID 743064). Note: nearly all actives have a fitted effect of over 50% in size. Note: potency is the fitted concentration of half-maximal effect. An outline of the steps: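 Rat GH3 pituitary tumor cells stably expressing two TR response elements driving luciferase were plated, rested 4 h, then dosed with library compounds and T3 (1 nM final). After 23.5 h at 37 °C, CellTiter-Fluor was added for 30 min and fluorescence recorded.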

Experiment [16] in a line: qHTS assay to identify small molecule antagonists of the androgen receptor (AR) signaling pathway - cell viability counter screen (AID 743033; note: nearly all actives have a fitted effect of over 45% in size; note: potency is the fitted concentration of half-maximal effect).
Experiment [17] is described as follows: qHTS assay for identifying genotoxic compounds that show differential cytotoxicity against isogenic chicken DT40 cell lines with known DNA damage response pathways - wild type cell line (AID 743012). Note: nearly all actives have a fitted effect of over 60% in size. Note: potency is the fitted concentration of half-maximal effect. An outline of the steps:
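First, wild type DT40 cells were plated at 300 per well and equilibrated about 0.5 h at 37 C/5% CO2. Next, compounds in DMSO were added and exposure lasted 40 h. Finally, CellTiter-Glo was added for 30 min at room temperature and luminescence recorded.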

Experiment [18] has as its target Androgen receptor (Homo sapiens) (UniProt P10275). Put plainly: qHTS assay to identify small molecule antagonists of the androgen receptor (AR) signaling pathway using the MDA cell line (AID 743042; note: nearly all actives have a fitted effect of over 55% in size). The method, boiled down:
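Antagonist mode: compounds plus R1881 agonist added to MDA-kb2 AR-luc cells, incubated 16 h at 37C. Luciferase reporter luminescence quantified, with multiplexed CellTiter-Fluor readout for cell viability.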

Values joined by “and” are separate entries in the source; they are usually repeats but may differ in a detail not shown here. Equal entries are not always repeated. A structure can be active in one record and inactive in another. Active and inactive are the calls of the source. Unless noted, calls come from the whole dose curve; as a rule, active = well fitted curve in the direction sought with a large enough effect in the repeat runs; inconclusive = weak or mixed curves; inactive = no such curve, though single readings can be large; an effect the other way counts as inactive or inconclusive.

Chain of Androgen receptor (Homo sapiens) (P10275 whole entry, looked up): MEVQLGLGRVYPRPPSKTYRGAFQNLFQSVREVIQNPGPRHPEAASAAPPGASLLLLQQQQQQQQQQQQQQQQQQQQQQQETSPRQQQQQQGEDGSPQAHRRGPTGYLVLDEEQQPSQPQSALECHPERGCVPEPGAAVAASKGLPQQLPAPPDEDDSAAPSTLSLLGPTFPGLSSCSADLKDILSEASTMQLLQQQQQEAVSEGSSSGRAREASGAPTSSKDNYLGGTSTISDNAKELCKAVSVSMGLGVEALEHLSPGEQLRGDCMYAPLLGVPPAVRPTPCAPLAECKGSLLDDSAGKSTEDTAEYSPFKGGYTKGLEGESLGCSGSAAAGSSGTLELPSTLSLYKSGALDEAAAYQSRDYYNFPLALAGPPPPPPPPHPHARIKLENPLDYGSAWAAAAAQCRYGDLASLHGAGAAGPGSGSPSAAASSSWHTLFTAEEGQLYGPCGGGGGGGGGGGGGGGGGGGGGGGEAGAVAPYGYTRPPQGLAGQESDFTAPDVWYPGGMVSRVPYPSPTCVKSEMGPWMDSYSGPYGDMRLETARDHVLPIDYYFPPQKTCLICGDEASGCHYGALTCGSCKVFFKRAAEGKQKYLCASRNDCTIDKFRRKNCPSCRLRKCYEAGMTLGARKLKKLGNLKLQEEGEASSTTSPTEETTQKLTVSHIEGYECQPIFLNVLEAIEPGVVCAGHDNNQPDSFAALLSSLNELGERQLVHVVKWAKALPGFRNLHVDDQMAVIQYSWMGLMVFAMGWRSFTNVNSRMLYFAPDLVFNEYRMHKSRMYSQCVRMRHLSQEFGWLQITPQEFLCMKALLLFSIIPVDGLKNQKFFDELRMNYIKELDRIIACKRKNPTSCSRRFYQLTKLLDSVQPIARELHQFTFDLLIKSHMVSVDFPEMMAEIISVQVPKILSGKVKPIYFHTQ
Chain of Glucocorticoid receptor (Homo sapiens) (P04150 whole entry, looked up): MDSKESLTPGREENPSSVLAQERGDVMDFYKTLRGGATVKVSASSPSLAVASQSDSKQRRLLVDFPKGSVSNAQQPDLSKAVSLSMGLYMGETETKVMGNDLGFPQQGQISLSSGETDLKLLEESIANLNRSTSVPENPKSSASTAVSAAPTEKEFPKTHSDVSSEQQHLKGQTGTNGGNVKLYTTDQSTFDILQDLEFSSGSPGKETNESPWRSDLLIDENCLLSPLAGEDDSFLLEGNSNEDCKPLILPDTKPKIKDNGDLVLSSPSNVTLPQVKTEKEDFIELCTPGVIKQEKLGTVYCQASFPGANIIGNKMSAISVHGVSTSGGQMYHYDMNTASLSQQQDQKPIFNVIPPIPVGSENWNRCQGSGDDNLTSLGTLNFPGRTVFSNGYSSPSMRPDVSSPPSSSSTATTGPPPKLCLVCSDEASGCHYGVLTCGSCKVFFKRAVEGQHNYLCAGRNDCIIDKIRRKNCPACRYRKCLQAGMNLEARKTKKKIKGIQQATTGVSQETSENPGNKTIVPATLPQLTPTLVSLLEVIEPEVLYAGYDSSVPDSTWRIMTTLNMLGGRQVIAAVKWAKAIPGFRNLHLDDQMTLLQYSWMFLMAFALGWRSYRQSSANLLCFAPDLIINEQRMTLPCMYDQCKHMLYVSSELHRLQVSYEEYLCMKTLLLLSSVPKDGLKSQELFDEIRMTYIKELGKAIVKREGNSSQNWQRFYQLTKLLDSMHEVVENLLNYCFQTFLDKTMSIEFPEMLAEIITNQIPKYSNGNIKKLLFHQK

On to `CCc1nc(N)nc(N)c1-c1ccc(Cl)cc1`, for which the Potency result in [1], in experiment [2], in experiment [3], in [4], in [5] and in [6] was “inactive” each time. Also, the Potency result in experiment [7], in [8], in experiment [9], in [10], in experiment [11] and in experiment [14] was “inactive” throughout. The Potency was 668 nM (active) and 196 nM (active) and 109 nM (active) in experiment [12]; 1.5 µM (active) and 392 nM (active) and 217 nM (active) in experiment [13]; 62.1 µM (active) in experiment [15].

Regarding `CCCCNC(=O)NS(=O)(=O)c1ccc(C)cc1`, the Potency result in experiment [1], in experiment [2], in [3], in experiment [4], in experiment [5] and in experiment [6] was “inactive” each time. In addition, the Potency result in experiment [7], in experiment [8], in experiment [9], in [10], in experiment [11] and in [12] was “inactive” throughout. For the same molecule, the Potency entry in experiment [13], in experiment [16], in experiment [14] and in experiment [15] was “inactive” each time.

For the molecule `NC(CO)(CO)CO`, the Potency result in [1], in [2], in experiment [3], in experiment [4], in [5] and in [6] was “inactive” each time. In addition, the Potency entry in [7], in experiment [8], in experiment [9], in [10], in [11] and in experiment [12] was “inactive” in each case. The Potency result in experiment [13], in experiment [16], in [14] and in experiment [15] was “inactive” in each case.

For `COc1cccc(O)c1O`, the Potency result in experiment [1], in [2], in [3], in [4], in [5] and in experiment [6] was “inactive” throughout. Further, the Potency result in experiment [7], in experiment [8], in experiment [9], in experiment [10], in experiment [11] and in experiment [14] was “inactive” each time. Further, in experiment [15], the Potency result was “inactive”. Also, the Potency in experiment [12] was 25.3 µM (active).

Turning to `Nc1ccc(O)c([N+](=O)[O-])c1`, the Potency entry in [1], in experiment [2], in [3], in [4], in experiment [5] and in [6] was “inactive” each time. Also, the Potency entry in experiment [7], in experiment [8], in experiment [9] and in experiment [16] was “inactive” throughout. The Potency in [13] was 65.6 µM (active); in experiment [15], 45.7 µM (active).

Consider `CN1CCc2cccc3c2[C@H]1Cc1ccc(O)c(O)c1-3`, for which the Potency result in experiment [1], in [2], in [3], in experiment [4], in experiment [5] and in experiment [6] was “inactive” in each case. In addition, the Potency entry in [7], in [8], in experiment [9], in experiment [10], in experiment [11] and in experiment [14] was “inactive” each time. Besides, the Potency in experiment [12] is 11.9 µM (active) and 6.93 µM (active) and 9.09 µM (active); in experiment [13], 16.8 µM (active) and 12.3 µM (active) and 8.1 µM (active); in experiment [16], 55.5 µM (active); in experiment [15] it was 29.8 µM (active) and 49.1 µM (active) and 22.8 µM (active).

For the molecule `Cc1cc(C)nc(NS(=O)(=O)c2ccc(N)cc2)n1`, the Potency result in [1], in experiment [2], in experiment [3], in experiment [4], in experiment [5] and in [6] was “inactive” throughout. Also, the Potency result in experiment [7], in [8], in experiment [9], in [10], in experiment [11] and in experiment [17] was “inactive” in each case. Also, the Potency result in experiment [12], in experiment [13], in experiment [16], in experiment [14] and in [15] was “inactive” throughout.

Turning to `COc1ccc2c(c1)c(CC(=O)O)c(C)n2C(=O)c1ccc(Cl)cc1`, the Potency entry in experiment [1], in experiment [2], in [3], in experiment [4], in experiment [5] and in experiment [6] was “inactive” throughout. In addition, the Potency entry in experiment [7], in experiment [8], in experiment [9], in experiment [11], in experiment [12] and in experiment [13] was “inactive” each time. In addition, the Potency entry in experiment [16], in experiment [14], in [18] and in [15] was “inactive” in each case.

As for `CCCC[P+](CCCC)(CCCC)CCCC`, the Potency result in experiment [1], in experiment [2], in experiment [3], in [4], in experiment [5] and in experiment [6] was “inactive” in each case. The Potency entry in experiment [7], in experiment [8], in [9], in experiment [10], in [11] and in experiment [16] was “inactive” throughout. Besides, the Potency entry in experiment [14] and in experiment [15] was “inactive” in each case. The Potency in experiment [17] is 1.08 µM (active) and 7.84 µM (active) and 4.33 µM (active); in [12] it was 684 nM (active) and 3.93 µM (active); in experiment [13] it was 609 nM (active) and 3.5 µM (active).

For the molecule `OC[C@H]1O[C@H](O[C@]2(CCl)O[C@H](CCl)[C@@H](O)[C@@H]2O)[C@H](O)[C@@H](O)[C@H]1Cl`, the Potency entry in experiment [1], in [2], in experiment [3], in experiment [4], in experiment [5] and in experiment [6] was “inactive” in each case. For the same molecule, the Potency entry in experiment [7], in experiment [8], in [9], in experiment [10], in [11] and in experiment [12] was “inactive” in each case. The Potency entry in experiment [13], in experiment [16], in experiment [14] and in experiment [15] was “inactive” in each case.

On to `CC1(C)O[C@@H]2C[C@H]3[C@@H]4CCC5=CC(=O)C=C[C@]5(C)[C@@]4(F)[C@@H](O)C[C@]3(C)[C@]2(C(=O)CO)O1`, for which the Potency result in experiment [1], in experiment [2], in [3], in experiment [4], in experiment [5] and in experiment [6] was “inactive” throughout. In addition, the Potency entry in experiment [7], in experiment [8], in experiment [11], in [12], in experiment [13] and in experiment [16] was “inactive” in each case. Moreover, the Potency result in experiment [14] and in [15] was “inactive” each time. The Potency in experiment [9] is 3 nM [inconclusive] (active) and 349 nM [inconclusive] (active) and 1.4 nM (active).

For the molecule `CCN(CC)C(=O)c1cccc(C)c1`, the Potency entry in experiment [1], in [2], in [3], in experiment [4], in experiment [5] and in [6] was “inactive” in each case. In addition, the Potency result in experiment [7], in [8], in experiment [9], in [10], in experiment [11] and in experiment [12] was “inactive” each time. The Potency result in [13], in [16], in experiment [14] and in [15] was “inactive” each time.

As to `C1=CC2C3C=CC(C3)C2C1` (stereo not given), the Potency entry in experiment [1], in [2], in experiment [3], in experiment [4], in [5] and in [6] was “inactive” in each case. In addition, the Potency result in [7], in experiment [8], in experiment [9], in [11], in experiment [16] and in experiment [14] was “inactive” each time. For the same molecule, the Potency in experiment [12] is 47.7 µM (active).

Consider `Nc1c(N=Nc2ccc(-c3ccc(N=Nc4cc(S(=O)(=O)O)c5ccccc5c4N)cc3)cc2)cc(S(=O)(=O)O)c2ccccc12`, for which the Potency entry in experiment [1], in [2], in experiment [3], in experiment [4], in [5] and in [6] was “inactive” throughout. Also, the Potency result in experiment [7], in [8], in [9], in experiment [11] and in experiment [16] was “inactive” throughout. Moreover, the Potency in [10] was 21.3 µM (active); in [12], “inactive and 34.3 µM (active)”; in experiment [13] it was 54.4 µM (active); in [14], 26.6 µM (active) and 30.6 µM (active); in [15], 16.8 µM (active) and 27.3 µM (active).

The values above are taken from PubChem BioAssay (Tox21).
